“And” between values parts separate entries of the source, which are not always exact repeats. Equal values may be shown once. Results filed as inconclusive are left out. Where a call stands in place of a potency, no number is given. Values without a mark were called inactive. The source made the active and inactive calls. Unless noted, the call rests on the fitted dose curve; in most records, active means well fitted curve in the direction sought with a large enough effect; inconclusive means small, poorly fitted or top-dose-only effect, or another doubt; inactive means no such curve, though single readings can be large; an effect the other way counts as inactive or inconclusive.
Tests used:
[1] = target: Luciferin 4-monooxygenase (Photinus pyralis) (UniProt P08659); assay: Biochemical firefly luciferase enzyme assay for NPC (AID 624030);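 further: purified P. pyralis luciferase at 10 nM with luciferin and ATP substrate; series mostly up to about 59 µM; nearly all actives have a fitted effect of over 70% in size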
Procedure, shortened: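 Counter-screen for direct inhibition of the luciferase enzyme by approved-drug library compounds, run at 10 nM enzyme in 50 mM Tris acetate (final). Luminescence was read within 5 min of enzyme-buffer addition and normalized to PTC124 versus DMSO (0%).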

[2] = S16 Schwann cell viability assay (CellTiter-Glo assay) (AID 624031);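 further: native untransfected S16 rat Schwann cells; series mostly up to about 58 µM; nearly all actives have a fitted effect of over 70% in size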
Procedure, shortened: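 Counter-screen for cytotoxicity: parental S16 rat Schwann cells lacking the PMP22 reporters, treated 24 h with compound, viability from cellular ATP by CellTiter-Glo luminescence, normalized to DMSO (0%) and no-cell wells.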

[3] = S16 Schwann cell PMP22 intronic element firefly luciferase assay (AID 624032); further: series mostly up to about 58 µM; nearly all actives have a fitted effect of over 30% in size
Procedure, shortened: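 Rat S16 Schwann cells stably carrying a PMP22 intronic element-driven Fluc reporter were seeded overnight, then exposed to compounds for 24 h at 37 °C. Luminescence was normalized to PTC124 (positive control) and DMSO (0% activity).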

[4] = S16 Schwann cell PMP22 intronic element beta-lactamase assay (AID 624044; calls by dose curve; further: nearly all actives have a fitted effect of over 15% in size)
Procedure, shortened: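 Beta-lactamase reporter under a PMP22 intronic regulatory element in stable S16 rat Schwann cells; 24 h compound exposure. 460 nm blue signal normalized between DMSO (0%) and potassium clavulanate, with 535 nm FRET tracking viability; curves classed by r2 and response.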

[5] = target: Glutaminase kidney isoform, mitochondrial (Homo sapiens) (UniProt O94925); assay: qHTS for Inhibitors of Glutaminase (GLS): LOPAC Validation (AID 624146); further: nearly all actives have a fitted effect of over 60% in size; further: potency means the concentration at half of the fitted maximal effect
Procedure, shortened: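 hKGA in 45 mM KH2PO4 pH 8.2, 0.02% Tween-20 with pin-transferred compounds; 1 mM L-glutamine (stock) plus glutamate oxidase/HRP/Amplex Red coupling added. Fluorescence read initially and after 30 min at RT.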

[6] = qHTS of Trypanosoma Brucei Inhibitors: LOPAC Validation (AID 624147)
Procedure, shortened: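 Activity of T. brucei pyruvate kinase was followed by Kinase-Glo Plus luminescence after the enzyme reacted 45 min at room temperature with 130 uM ADP (final) and substrate. Test compounds were added before ADP at multiple concentrations.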

[7] = HTS Assay for Allosteric Antagonists of the Human D2 Dopamine Receptor: Hit Validation in HTRF (AID 624455);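 further: stable D1 dopamine receptor cell line scored for blocking the D1 response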
Procedure, shortened: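 Inhibition of the D1-mediated response is measured by HTRF in cells that stably express the D1 dopamine receptor. Compounds reaching this step are hits from calcium-flux antagonism testing at EC80 dopamine in inducible Hek293 Trex D2 cells.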

[8] = target: Glucagon-like peptide 1 receptor (Homo sapiens) (UniProt P43220); assay: qHTS of GLP-1 Receptor Agonists: LOPAC Validation (AID 624148);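 further: higher luminescence signal means agonism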
Procedure, shortened: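 HEK293 cells stably co-expressing a cAMP-responsive luciferase reporter and a hypersensitive GLP-1R were plated 12 h at 37 °C and exposed to compounds for 4-6 hr at 37 °C, 5% CO2. Luminescence was read 12 min after adding detection reagent.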

[9] = qHTS assay for small molecule activators of the p53 signaling pathway (AID 651743; active means well fitted activation curve with a large enough effect in the signal ratio, not every such curve was filed as active; the % refers to the signal ratio; further: series mostly up to about 92 µM); conditions: HCT-116 p53RE-bla, beta-lactamase FRET ratio, 16 h; activation: stronger effect = higher value
Procedure, shortened: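 Agonist-mode quantitative HTS in HCT-116 cells carrying a p53-response-element beta-lactamase reporter; 16 h compound treatment at 37 C, then FRET substrate loading for 2 h at room temperature and fluorescence read.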

[10] = qHTS assay for small molecule disruptors of the mitochondrial membrane potential - 1 hr assay (AID 651754; calls by dose curve; further: nearly all actives have a fitted effect of over 35% in size)
Procedure, shortened: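 Loss of mitochondrial potential shifts the cationic dye from red mitochondrial aggregates to green cytoplasmic monomers. Cells (HepG2) are treated with compound for 1 hr before a 30 min dye incubation at 37C.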

[11] = qHTS assay for small molecule disruptors of the mitochondrial membrane potential - 5 hr assay (AID 651755; calls by dose curve; further: nearly all actives have a fitted effect of over 40% in size)
Procedure, shortened: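 Seed HepG2 overnight, add compound, incubate 5 hr at 37C and 5% CO2, stain 30 min with Mito-MPS, then measure monomer (490/535 nm) and aggregate (540/590 nm) fluorescence.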

[12] = qHTS assay for small molecule activators of the nuclear factor-kappa B (NF-kB) signaling pathway (AID 651749; active means well fitted activation curve with a large enough effect in the signal ratio; the % refers to the signal ratio; further: series mostly up to about 77 µM); conditions: NF-kB-bla ME-180 cells, beta-lactamase FRET ratio, 16 h; stronger effect = higher value
Procedure, shortened: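 Human ME-180 cervical cells with an NF-kB-bla construct; compounds added via 23 nL pin transfer, DMSO as vehicle; incubation 16 hr. Reporter activity measured by FRET disruption.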

[13] = qHTS assay for small molecule agonists of the antioxidant response element (ARE) signaling pathway (AID 651741; active means well fitted activation curve with a large enough effect in the signal ratio; the % refers to the signal ratio)
Procedure, shortened: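 Reporter: beta-lactamase under ARE, stably in HepG2. Exposure: 16 h, 37 C, compounds delivered in DMSO by pin tool after 5 h cell preincubation. Readout: FRET substrate fluorescence after 2 h at RT.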

Glutaminase kidney isoform, mitochondrial (Homo sapiens), sequence (O94925 whole entry, looked up, canonical isoform): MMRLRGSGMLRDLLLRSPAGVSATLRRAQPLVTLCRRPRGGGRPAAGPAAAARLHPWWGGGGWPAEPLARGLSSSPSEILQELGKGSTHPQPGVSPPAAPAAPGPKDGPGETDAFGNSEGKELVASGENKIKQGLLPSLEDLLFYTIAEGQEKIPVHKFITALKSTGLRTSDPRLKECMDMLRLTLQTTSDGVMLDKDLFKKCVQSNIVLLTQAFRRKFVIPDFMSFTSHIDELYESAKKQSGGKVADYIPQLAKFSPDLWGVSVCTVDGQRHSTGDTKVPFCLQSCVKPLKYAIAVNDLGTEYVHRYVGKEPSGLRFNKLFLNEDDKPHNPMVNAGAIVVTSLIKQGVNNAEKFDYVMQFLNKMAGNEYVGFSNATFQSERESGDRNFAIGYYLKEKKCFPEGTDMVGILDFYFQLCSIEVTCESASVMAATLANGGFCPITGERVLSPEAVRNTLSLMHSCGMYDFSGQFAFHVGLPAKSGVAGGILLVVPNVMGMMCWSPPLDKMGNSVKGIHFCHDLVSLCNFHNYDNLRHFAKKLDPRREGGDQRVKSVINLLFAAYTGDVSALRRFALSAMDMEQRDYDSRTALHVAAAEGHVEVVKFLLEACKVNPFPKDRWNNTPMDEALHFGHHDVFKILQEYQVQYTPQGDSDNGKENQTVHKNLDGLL
Luciferin 4-monooxygenase (Photinus pyralis), sequence (P08659 whole entry, looked up): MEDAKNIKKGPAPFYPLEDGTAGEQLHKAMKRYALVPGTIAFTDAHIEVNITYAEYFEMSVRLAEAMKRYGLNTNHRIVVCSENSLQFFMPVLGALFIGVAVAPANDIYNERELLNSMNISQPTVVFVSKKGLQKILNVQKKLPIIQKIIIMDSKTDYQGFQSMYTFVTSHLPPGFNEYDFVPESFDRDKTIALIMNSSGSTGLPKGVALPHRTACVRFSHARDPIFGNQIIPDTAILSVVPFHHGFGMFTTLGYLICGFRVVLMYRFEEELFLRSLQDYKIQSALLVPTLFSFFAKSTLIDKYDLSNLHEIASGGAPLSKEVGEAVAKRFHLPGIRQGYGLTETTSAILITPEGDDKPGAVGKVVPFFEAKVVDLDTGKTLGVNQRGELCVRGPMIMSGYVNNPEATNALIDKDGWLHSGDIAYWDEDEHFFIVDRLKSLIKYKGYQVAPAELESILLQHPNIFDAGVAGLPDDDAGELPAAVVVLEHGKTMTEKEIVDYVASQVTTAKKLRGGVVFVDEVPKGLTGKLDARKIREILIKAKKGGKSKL
Glucagon-like peptide 1 receptor (Homo sapiens), sequence (P43220 whole entry, looked up): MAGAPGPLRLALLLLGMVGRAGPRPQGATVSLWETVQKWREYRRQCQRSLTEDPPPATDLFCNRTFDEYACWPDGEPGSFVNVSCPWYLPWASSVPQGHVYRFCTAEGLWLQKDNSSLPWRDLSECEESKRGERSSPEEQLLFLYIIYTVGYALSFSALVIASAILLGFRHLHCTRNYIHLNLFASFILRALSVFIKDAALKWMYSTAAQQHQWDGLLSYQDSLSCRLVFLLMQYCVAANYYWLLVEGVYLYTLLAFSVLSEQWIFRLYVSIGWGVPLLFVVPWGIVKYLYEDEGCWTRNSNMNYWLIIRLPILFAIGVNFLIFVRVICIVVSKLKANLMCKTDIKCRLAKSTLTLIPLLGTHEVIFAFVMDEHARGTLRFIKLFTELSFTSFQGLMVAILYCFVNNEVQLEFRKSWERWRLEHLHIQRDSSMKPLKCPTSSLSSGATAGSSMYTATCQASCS

In the case of C=CCN1C[C@H](C)N([C@H](c2ccc(C(=O)N(CC)CC)cc2)c2cccc(OC)c2)C[C@H]1C, the Potency [1] is reported as “inactive”.
For COC1CC(=C(c2cccs2)c2cccs2)C[N+](C)(C)C1 (stereo unspecified), the Potency [1] was “inactive”, the outcome [2] was “inactive” and the Potency [3] was “inactive”.
In the case of CN1C(=O)NC(=O)C(C)(C2=CCCCC2)C1=O (stereo unspecified), the Potency [1] is reported as “inactive”, the outcome [2] is reported as “inactive” and the Potency [3] is reported as “inactive”.
In the case of CN1C(=O)COc2c(C(=O)NC3CN4CCC3CC4)cc(Cl)cc21 (stereo unspecified), the Potency [1] is reported as “inactive” and the outcome [2] is reported as “inactive”.
In the case of NC(=O)CS(=O)C(c1ccccc1)c1ccccc1 (stereo unspecified), the Potency [1] is reported as “inactive”, the outcome [2] is reported as “inactive” and the Potency [3] is reported as “inactive”.
In the case of COc1c2c(cc3c1OCO3)CCN(C)C2, the Potency [1] is reported as “inactive”, the outcome [2] is reported as “inactive” and the Potency [3] is reported as “inactive”.
With CCN(CC)C(=O)[C@@H]1C=C2c3cccc4[nH]cc(c34)C[C@H]2N(C)C1 the Potency [1] was “inactive”.
For C[C@](O)(CS(=O)(=O)c1ccc(F)cc1)C(=O)Nc1ccc(C#N)c(C(F)(F)F)c1, the Potency [1] was “inactive”.
With CCC1(CC)C(=O)C=CNC1=O the Potency [1] was “inactive”, the outcome [2] was “inactive” and the Potency [3] was “inactive”.
In the case of COc1cccc(C(=O)CCN[C@@H](C)[C@H](O)c2ccccc2)c1, the Potency [1] is reported as “inactive”.
For Cc1nnc2n1-c1ccc(Cl)cc1C(c1ccccc1)=NC2, the Potency [1] was “inactive”, the outcome [2] was “inactive” and the Potency [3] was “inactive”. The outcome [4] was “inactive”.
In the case of C[C@H](N)C(=O)c1ccccc1, the Potency [1] is reported as “inactive”.
In the case of CC(C)(C)NCC(O)c1cc(Cl)c(N)c(C(F)(F)F)c1 (stereo unspecified), the Potency [1] is reported as “inactive” and the outcome [2] is reported as “inactive”.
In the case of CCN(CC)CCc1c[nH]c2ccccc12, the Potency [1] is reported as “inactive”.
In the case of c1ccc(CN2CCNCC2)cc1, the Potency [1] is reported as “inactive”.
With CNCC(=O)c1ccc(O)c(O)c1 the Potency [1] was “inactive”.
In the case of CCN[C@@H](C)Cc1cccc(C(F)(F)F)c1, the Potency [1] is reported as “inactive”.
For CN1C(=O)CC(=O)N(c2ccccc2)c2cc(Cl)ccc21, the Potency [1] was “inactive” and the outcome [2] was “inactive”.
In the case of C[C@]12CCC(=O)C=C1CC[C@@H]1[C@H]3CC[C@](C)(O)[C@@]3(C)CC[C@@H]12, the Potency [1] is reported as “inactive”.
In the case of COc1cc(CC(C)N)cc(OC)c1OC (stereo unspecified), the Potency [1] is reported as “inactive”.
For CC(Cc1ccccc1)NCCn1cnc2c1c(=O)n(C)c(=O)n2C (stereo unspecified), the Potency [1] was “inactive”.
With CN(C)CCc1c[nH]c2cccc(OP(=O)(O)O)c12 the Potency [1] was “inactive”.
In the case of CCCN(CCC)C(=O)Cc1c(-c2ccc(Cl)cc2)nc2ccc(Cl)cn12, the Potency [1] is reported as “inactive”.
With CCc1cc2c(s1)-n1c(C)nnc1CN=C2c1ccccc1Cl the Potency [1] was “inactive”.
In the case of CCCCCCC(=O)CCCCCC/C=C/C[C@@H](O)[C@H](O)[C@@](N)(CO)C(=O)O, the Potency [1] is reported as “inactive” and the outcome [2] is reported as “inactive”.
For C[C@]12CC[C@@H]3c4ccc(OC(=O)N(CCCl)CCCl)cc4CC[C@H]3[C@@H]1CC[C@@H]2OP(=O)(O)O, the Potency [1] was “inactive”.
With COc1cc(CCN)cc(OC)c1OC the Potency [1] was “inactive”.
In the case of CNC(C)(C)Cc1ccccc1, the Potency [1] is reported as “inactive” and the outcome [2] is reported as “inactive”.
With CCN[C@@H](C)Cc1ccccc1 the Potency [1] was “inactive”.
In the case of NNc1ccccc1, the Potency [1] is reported as “inactive”, the outcome [2] is reported as “inactive” and the Potency [3] is reported as “inactive”.
For O=c1oc2ccccc2c(O)c1Cc1c(O)c2ccccc2oc1=O, the Potency [1] was “inactive” and the outcome [2] was “inactive”.
For CCC1(c2ccccc2)C(=O)N(COC)C(=O)N(COC)C1=O, the Potency [1] was “inactive”, the outcome [2] was “inactive” and the Potency [3] was “inactive”.
For COC(=O)C(Cl)C(=O)OC, the Potency [1] was “inactive”.
In the case of CC(C)(C)NCC(O)c1ccccc1Cl (stereo unspecified), the Potency [1] is reported as “inactive”, the outcome [2] is reported as “inactive” and the Potency [5] is reported as “inactive”. For the same molecule, the outcome [6] was “inactive” and the Potency [7] was “inactive”.
In the case of Cc1ncsc1CCCl, the Potency [1] is reported as “inactive”, the outcome [2] is reported as “inactive” and the Potency [3] is reported as “inactive”. For the same molecule, the Potency [5] was “inactive”, the outcome [6] was “inactive” and the outcome [8] was “inactive”. For the same molecule, the Potency [7] was “inactive”.
With O=C(CCCN1CCC2(CC1)C(=O)NCN2c1ccccc1)c1ccc(F)cc1 the Potency [1] was “inactive”, the outcome [2] was “inactive” and the outcome [4] was “inactive”. The Potency [5] was “inactive”, the outcome [8] was “inactive” and the Potency [7] was “inactive”.
In the case of C[C@]12CCC(=O)C=C1CC[C@@H]1[C@@H]2CC[C@]2(C)C(=O)CC[C@@H]12, the Potency [1] is reported as “inactive”, the outcome [2] is reported as “inactive” and the Potency [3] is reported as “inactive”. For the same molecule, the outcome [4] was “inactive”, the activation [9] was -1.07% and 0.979% and the Potency [10] was “inactive”. For the same molecule, the Potency [11] was “inactive”.
For COP(=S)(OC)Oc1ccc(S(=O)(=O)N(C)C)cc1, the Potency [1] was “inactive”, the outcome [2] was “inactive” and the outcome [4] was “inactive”.
For COP(=S)(OC)SCN1C(=O)c2ccccc2C1=O, the Potency [1] was “inactive”, the outcome [2] was “inactive” and the Potency [3] was “inactive”. For the same molecule, the outcome [4] was “inactive”, the activation [9] was 6.79% and the activation [12] was -2.37%.
With CCOP(=S)(OCC)Oc1ccc2c(C)c(Cl)c(=O)oc2c1 the Potency [1] was “inactive”, the outcome [2] was “inactive” and the outcome [4] was “inactive”. The activation [9] was -4.7%.
For CN1C(=O)CCS(=O)(=O)C1c1ccc(Cl)cc1 (stereo unspecified), the Potency [1] was “inactive”, the outcome [2] was “inactive” and the Potency [5] was “inactive”. For the same molecule, the outcome [6] was “inactive”, the outcome [8] was “inactive” and the Potency [7] was “inactive”.
With O=C1Nc2ccc(Cl)cc2C(c2ccccc2)=NC1O (stereo unspecified) the Potency [1] was “inactive”, the outcome [2] was “inactive” and the outcome [4] was “inactive”.
For Nc1ccc([As](=O)(O)O)cc1, the Potency [1] was “inactive”, the outcome [2] was “inactive” and the outcome [4] was “inactive”. For the same molecule, the Potency [13] was “inactive”, the activation [9] was -0.538% and the activation [12] was -0.596%.
With CC(C)c1cccc(C(C)C)c1O the Potency [1] was “inactive”, the outcome [2] was “inactive” and the outcome [4] was “inactive”. The Potency [5] was 4.47 µM (active), the outcome [6] was “inactive” and the outcome [8] was “inactive”. The Potency [7] was “inactive”, the Potency [13] was “inactive” and the activation [9] was 0.635%. The activation [12] was 1.44%, the Potency [10] was “inactive” and the Potency [11] was “inactive”.

— PubChem BioAssay (NCATS)
